PubChem BioAssay
Several values for one entry are separate records, joined by “and”; a condition that tells them apart may be missing. Identical values can stand only once. Activity calls are given as the source filed them.

Experiments:
[1] = tested on: PRMT1 (protein arginine N-methyltransferase 1); test: PRMT1 binders on small-molecule microarrays, primary screen, biochemical, small-molecule microarray, 635 nm fluorescence (AID 1088); conditions: small-molecule microarray binding, higher = more signal;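 note: binding of Prmt1 protein to compounds spotted on small-molecule microarray slides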
[2] = yeast growth modulation, basal conditions, primary screen, YJM789 clinical isolate, OD600, 24 h (AID 1089);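 note: growth of clinical yeast isolate S. cerevisiae YJM 789 seeded 1000 cells per well; test concentration not given here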; conditions: S. cerevisiae YJM789 growth, higher = more signal, called active from +8 up or from −8 down
[3] = fission yeast growth modulation, primary screen, strain 972, OD600, 24 h, no modulator (AID 1090);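 note: basal condition with compound alone and no growth modifier present; test concentration not given here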; conditions: S. pombe 972 growth, higher = more signal, called active from +8 up or from −8 down
[4] = S. cerevisiae growth modulation with rapamycin, primary screen, strain BY4716, OD600, 96 h (AID 1091); conditions: higher = more signal, called active from +8 up or from −8 down; note: test concentration not given here
[5] = molecular target: Torsin-1A-interacting protein 2 (Homo sapiens) (UniProt Q8NFQ8); test: LULL1 binders on small-molecule microarray, primary screen, cell lysate, human LULL1 lysate, 635/667 nm fluorescence (AID 1092); conditions: hLULL1 lysate binding, 635 nm fluorescence, higher = more signal;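 note: probe is lysate of COS7 cells overexpressing human LULL1; score merges per-feature 667 nm fluorescence with signal-to-noise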
[6] = E. coli growth modulation, two-sided OD650, primary screen, E. coli filamentation project, strain DRC41, 24 h (AID 1093); conditions: OD650, 24 h, higher = more signal, called active from +8 up or from −8 down;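 note: MC1000 strain lacking acrAB efflux and sulA so SOS filamentation is blocked; test concentration not given here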
[7] = small-molecule microarray binders of probe aLefty2, primary screen, biochemical, biotinylated probe, 635/667 nm fluorescence (AID 1094); conditions: higher = more signal;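 note: score merges spot fluorescence near 667 nm with spot signal-to-noise ratio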
[8] = tested on: Noggin (protein binding on small-molecule microarray); test: Noggin binders on small-molecule microarray, primary screen, biochemical, 635/667 nm fluorescence (AID 1095); conditions: 635 nm fluorescence, higher = more signal;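 note: score merges 667 nm feature fluorescence with signal to noise over triplicate slides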
[9] = molecular target: Neurogenic locus notch homolog protein 3 (Homo sapiens) (UniProt Q9UM47); test: NOTCH3 binders on small-molecule microarray, primary screen, biochemical, 635/667 nm fluorescence (AID 1096); conditions: NOTCH3 binding, 635 nm fluorescence, higher = more signal
[10] = small-molecule microarray binders of probe aEGFR, primary screen, biochemical, biotinylated probe, 635/667 nm fluorescence (AID 1097); conditions: higher = more signal;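 note: probe is a biotinylated anti-EGFR antibody binding compounds printed on slides; score combines fluorescence near 667 nm and signal to noise of each spot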
[11] = tested on: Plasmodium falciparum Sir2 (PF13_0152, Sir2A); test: pfSir2 binders on small-molecule microarrays, primary screen, biochemical, small-molecule microarray, 635 nm fluorescence (AID 1098); conditions: small-molecule microarray binding, fluorescence 635 nm; higher = more signal;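 note: score merges spot fluorescence intensity with its signal-to-noise ratio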
[12] = small-molecule microarray binders of probe aDKK1, primary screen, biochemical, biotinylated probe, 635/667 nm fluorescence (AID 1099); conditions: higher = more signal;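 note: score merges 667nm spot fluorescence with signal to noise across triplicate slides; reference of the scale not given here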
[13] = small-molecule microarray binders of probe aCHRDL2, primary screen, biochemical, biotinylated probe, 635/667 nm fluorescence (AID 1100); conditions: higher = more signal
[14] = splicing luciferase reporter signal modulators, primary screen, spliceosome inhibition project, cell-based, HEK293, splice +/- reporter (AID 1101); conditions: luminescence, 24 h, higher = more signal, called active from +8 up or from −8 down;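 note: HEK293 cells carrying a splicing-competent luciferase reporter gene; test concentration not given here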
[15] = molecular target: Fibroblast growth factor 10 (Homo sapiens) (UniProt O15520); test: FGF10 binders on small-molecule microarrays, primary screen, biochemical, small-molecule microarray, 635 nm fluorescence (AID 1102); conditions: FGF10 binding, fluorescence 635 nm, higher = more signal
[16] = tested on: glycogen synthase kinase-3 (GSK3A per assay name; protocol says GSK3B); test: GSK3 binders on small-molecule microarrays, primary screen, biochemical, small-molecule microarray, 635 nm fluorescence, GSK3A (AID 1103); conditions: small-molecule microarray binding, fluorescence 635 nm; higher = more signal; note: the record names both GSK3A and GSK3B
[17] = molecular target: Epidermal growth factor receptor (Homo sapiens) (UniProt P00533); test: EGFR binders on small-molecule microarrays, primary screen, biochemical, small-molecule microarray, 635 nm fluorescence (AID 1104); conditions: EGFR binding, higher = more signal;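 note: score merges 667 nm emission intensity with spot signal to noise over triplicate slides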
[18] = molecular target: Follistatin-related protein 3 (Homo sapiens) (UniProt O95633); test: FSTL3 binders on small-molecule microarrays, primary screen, biochemical, small-molecule microarray, 635 nm fluorescence (AID 1105); conditions: FSTL3 binding, higher = more signal;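 note: score merges emission near 667 nm and signal to noise per printed spot across three slides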
[19] = molecular target: Dickkopf-related protein 1 (Homo sapiens) (UniProt O94907); test: DKK1 binders on small-molecule microarrays, primary screen, biochemical, small-molecule microarray, 635 nm fluorescence scan (AID 1106); conditions: DKK1 binding, higher = more signal;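 note: score merges emission near 667 nm with signal to noise over three replicate slides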
[20] = tested on: Inhibin beta A chain (activin A); test: INHBA (activin A) binders on microarrays, primary screen, biochemical, small-molecule microarray, 635 nm fluorescence scan (AID 1107); conditions: small-molecule microarray binding, higher = more signal;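 note: mouse activin A protein probed at 4.33 µg/mL on printed slides; score merges bound-protein fluorescence near 667 nm with spot signal-to-noise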

Chain of Epidermal growth factor receptor (Homo sapiens) (P00533 whole entry, looked up): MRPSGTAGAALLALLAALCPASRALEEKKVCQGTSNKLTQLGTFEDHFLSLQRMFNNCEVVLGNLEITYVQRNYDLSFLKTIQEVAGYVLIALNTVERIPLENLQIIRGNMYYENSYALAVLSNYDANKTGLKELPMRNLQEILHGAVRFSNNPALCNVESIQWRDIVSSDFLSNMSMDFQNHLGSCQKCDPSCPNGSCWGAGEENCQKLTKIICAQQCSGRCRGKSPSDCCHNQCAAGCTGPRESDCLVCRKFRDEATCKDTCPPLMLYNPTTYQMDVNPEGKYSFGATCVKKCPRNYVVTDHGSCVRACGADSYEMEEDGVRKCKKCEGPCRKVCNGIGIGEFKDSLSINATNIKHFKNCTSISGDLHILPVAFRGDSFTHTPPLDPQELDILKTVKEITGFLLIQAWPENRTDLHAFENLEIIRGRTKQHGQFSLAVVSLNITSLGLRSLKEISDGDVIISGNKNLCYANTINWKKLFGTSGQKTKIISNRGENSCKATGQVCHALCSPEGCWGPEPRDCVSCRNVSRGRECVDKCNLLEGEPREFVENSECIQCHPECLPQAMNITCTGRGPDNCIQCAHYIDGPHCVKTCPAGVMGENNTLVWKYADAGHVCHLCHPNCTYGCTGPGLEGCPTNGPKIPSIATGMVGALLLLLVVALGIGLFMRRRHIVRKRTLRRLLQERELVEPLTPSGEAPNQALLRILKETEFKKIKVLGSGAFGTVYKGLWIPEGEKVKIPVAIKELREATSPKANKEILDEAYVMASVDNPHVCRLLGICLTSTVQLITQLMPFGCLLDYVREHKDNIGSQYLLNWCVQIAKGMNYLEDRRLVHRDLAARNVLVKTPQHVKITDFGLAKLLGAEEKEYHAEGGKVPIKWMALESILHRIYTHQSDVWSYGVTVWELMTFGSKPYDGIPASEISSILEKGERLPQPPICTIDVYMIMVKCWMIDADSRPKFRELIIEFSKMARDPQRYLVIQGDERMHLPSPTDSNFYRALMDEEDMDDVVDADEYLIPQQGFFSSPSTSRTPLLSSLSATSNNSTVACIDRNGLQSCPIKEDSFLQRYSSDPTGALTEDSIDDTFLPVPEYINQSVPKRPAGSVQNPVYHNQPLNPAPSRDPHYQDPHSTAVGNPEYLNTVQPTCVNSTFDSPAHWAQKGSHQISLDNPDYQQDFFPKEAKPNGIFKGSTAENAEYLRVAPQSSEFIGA
Chain of Fibroblast growth factor 10 (Homo sapiens) (O15520 whole entry, looked up): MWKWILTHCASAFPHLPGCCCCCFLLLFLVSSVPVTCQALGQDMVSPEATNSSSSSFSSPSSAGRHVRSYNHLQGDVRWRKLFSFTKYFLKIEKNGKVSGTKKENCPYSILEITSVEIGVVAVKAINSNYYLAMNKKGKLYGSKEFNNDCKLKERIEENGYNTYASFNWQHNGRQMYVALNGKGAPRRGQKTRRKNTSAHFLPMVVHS
Chain of Torsin-1A-interacting protein 2 (Homo sapiens) (Q8NFQ8 whole entry, looked up): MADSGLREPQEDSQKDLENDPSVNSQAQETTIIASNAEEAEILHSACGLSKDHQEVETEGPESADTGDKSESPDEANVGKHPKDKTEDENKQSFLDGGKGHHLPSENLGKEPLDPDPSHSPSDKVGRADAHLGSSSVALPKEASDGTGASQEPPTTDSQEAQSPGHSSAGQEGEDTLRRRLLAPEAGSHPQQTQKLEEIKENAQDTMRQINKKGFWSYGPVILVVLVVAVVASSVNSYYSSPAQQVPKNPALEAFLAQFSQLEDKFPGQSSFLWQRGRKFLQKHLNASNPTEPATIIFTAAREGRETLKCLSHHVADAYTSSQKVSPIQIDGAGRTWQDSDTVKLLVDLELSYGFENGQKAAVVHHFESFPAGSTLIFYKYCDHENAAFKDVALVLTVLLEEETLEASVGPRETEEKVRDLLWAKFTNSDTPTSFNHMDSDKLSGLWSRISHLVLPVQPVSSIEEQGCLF
Chain of Follistatin-related protein 3 (Homo sapiens) (O95633 whole entry, looked up): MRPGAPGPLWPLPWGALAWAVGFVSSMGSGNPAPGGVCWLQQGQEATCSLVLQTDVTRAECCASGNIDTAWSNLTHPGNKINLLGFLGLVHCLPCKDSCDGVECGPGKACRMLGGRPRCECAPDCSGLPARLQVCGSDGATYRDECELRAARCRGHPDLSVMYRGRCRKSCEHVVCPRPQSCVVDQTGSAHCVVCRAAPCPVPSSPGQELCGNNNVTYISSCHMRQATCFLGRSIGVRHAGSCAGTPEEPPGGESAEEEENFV
Chain of Dickkopf-related protein 1 (Homo sapiens) (O94907 whole entry, looked up): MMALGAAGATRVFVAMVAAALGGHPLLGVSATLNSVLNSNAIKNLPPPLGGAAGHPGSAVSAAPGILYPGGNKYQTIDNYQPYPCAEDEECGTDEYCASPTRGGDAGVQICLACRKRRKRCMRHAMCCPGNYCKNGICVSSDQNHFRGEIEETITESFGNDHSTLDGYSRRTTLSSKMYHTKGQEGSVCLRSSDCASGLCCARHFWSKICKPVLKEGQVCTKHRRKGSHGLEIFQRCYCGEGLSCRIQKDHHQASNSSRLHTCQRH
Chain of Neurogenic locus notch homolog protein 3 (Homo sapiens) (Q9UM47 whole entry, looked up): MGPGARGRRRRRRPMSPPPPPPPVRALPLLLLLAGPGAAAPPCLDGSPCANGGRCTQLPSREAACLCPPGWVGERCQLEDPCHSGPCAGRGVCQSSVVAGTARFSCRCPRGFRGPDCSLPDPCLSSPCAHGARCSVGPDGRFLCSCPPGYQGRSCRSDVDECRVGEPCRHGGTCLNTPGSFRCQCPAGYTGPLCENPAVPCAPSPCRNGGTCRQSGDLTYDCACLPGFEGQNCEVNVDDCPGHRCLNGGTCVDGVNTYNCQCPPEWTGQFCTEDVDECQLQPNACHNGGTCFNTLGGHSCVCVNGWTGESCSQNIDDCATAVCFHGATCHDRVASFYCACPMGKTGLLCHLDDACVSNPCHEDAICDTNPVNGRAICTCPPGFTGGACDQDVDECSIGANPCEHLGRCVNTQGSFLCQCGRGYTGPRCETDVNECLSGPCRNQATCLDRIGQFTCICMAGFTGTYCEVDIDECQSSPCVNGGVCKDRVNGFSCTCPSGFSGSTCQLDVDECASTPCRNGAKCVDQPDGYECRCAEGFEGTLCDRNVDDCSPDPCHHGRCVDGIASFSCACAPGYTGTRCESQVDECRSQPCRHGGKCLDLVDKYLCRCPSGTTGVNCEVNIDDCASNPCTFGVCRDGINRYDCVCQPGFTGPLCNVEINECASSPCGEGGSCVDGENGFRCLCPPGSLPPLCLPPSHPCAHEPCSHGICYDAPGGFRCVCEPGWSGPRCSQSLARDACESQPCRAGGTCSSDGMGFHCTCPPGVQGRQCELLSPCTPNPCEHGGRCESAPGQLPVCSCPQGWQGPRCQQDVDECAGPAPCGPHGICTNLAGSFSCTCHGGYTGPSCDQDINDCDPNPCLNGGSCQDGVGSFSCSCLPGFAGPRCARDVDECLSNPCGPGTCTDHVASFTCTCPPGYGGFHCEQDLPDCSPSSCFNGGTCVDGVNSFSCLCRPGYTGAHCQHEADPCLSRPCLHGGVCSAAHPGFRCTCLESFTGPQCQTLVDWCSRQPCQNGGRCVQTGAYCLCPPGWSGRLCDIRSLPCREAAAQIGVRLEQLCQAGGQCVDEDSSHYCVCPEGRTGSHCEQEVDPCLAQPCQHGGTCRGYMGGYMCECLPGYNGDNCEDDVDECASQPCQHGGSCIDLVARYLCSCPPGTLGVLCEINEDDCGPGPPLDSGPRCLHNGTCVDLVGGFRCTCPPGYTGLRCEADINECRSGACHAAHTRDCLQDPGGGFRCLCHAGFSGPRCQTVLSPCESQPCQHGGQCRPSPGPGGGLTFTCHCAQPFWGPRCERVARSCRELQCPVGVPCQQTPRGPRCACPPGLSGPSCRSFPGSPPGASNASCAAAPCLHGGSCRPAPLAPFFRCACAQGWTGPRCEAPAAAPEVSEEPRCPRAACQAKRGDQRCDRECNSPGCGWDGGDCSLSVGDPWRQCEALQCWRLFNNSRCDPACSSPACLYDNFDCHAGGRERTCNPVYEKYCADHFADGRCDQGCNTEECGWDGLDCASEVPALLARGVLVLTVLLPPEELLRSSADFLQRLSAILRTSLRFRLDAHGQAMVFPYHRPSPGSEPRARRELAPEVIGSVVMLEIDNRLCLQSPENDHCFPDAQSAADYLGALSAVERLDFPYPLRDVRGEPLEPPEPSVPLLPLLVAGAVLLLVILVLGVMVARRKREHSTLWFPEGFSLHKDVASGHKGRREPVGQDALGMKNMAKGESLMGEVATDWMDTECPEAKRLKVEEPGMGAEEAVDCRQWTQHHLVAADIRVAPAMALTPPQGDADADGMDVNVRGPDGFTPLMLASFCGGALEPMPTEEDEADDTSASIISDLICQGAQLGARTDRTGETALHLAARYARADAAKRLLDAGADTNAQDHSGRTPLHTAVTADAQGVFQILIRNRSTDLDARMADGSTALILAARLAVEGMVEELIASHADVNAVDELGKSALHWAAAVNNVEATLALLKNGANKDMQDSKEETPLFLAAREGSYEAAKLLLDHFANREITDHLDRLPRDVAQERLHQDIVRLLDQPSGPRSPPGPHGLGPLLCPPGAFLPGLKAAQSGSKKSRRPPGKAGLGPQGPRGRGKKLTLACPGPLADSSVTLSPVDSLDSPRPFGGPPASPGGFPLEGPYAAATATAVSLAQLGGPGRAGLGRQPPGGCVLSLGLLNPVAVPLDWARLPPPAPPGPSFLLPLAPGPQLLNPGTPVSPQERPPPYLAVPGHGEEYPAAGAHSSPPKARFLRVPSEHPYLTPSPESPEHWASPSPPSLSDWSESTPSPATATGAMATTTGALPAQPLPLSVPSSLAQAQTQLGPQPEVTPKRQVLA

Row | Structure (SMILES) | composite z-score [1] | z-score [2] | z-score [3] | z-score [4] | composite z-score [5] | z-score [6] | composite z-score [7] | composite z-score [8] | composite z-score [9] | composite z-score [10] | composite z-score [11] | composite z-score [12] | composite z-score [13] | z-score [14] | composite z-score [15] | composite z-score [16] | composite z-score [17] | composite z-score [18] | composite z-score [19] | composite z-score [20]
1 | C=CC[C@@H](O)c1ccc(O)c2ccccc12 | 1.57 and 1.49 | -22 (active) and -23.3 (active) | -20 (active) and -20.4 (active) | 6.56 (inactive) and 5.68 (inactive) | 1.01 and 0.0783 | 1.92 (inactive) and 0.416 (inactive) | -0.0511 and -0.0812 | 1.1 and 0.869 | 1.11 and 1.1 | 0.0153 and -0.0531 | 1.35 and 1.41 | -0.05 and -0.227 | -0.0013 and -0.333 | -0.879 (inactive) and 3.08 (inactive) | 0.991 and 1.34 | 0.797 and 1.25 | 1.33 and 1.15 | 1.2 and 1.43 | 0.817 and 1.14 | 1.38 and 0.954
2 | C=CCN(C(=O)C1N(CCCCCCO)C(=O)C2C(C(=O)O)C3C=CC21O3)c1ccc(OC)cc1 (stereo not given) | -0.176 and -1.86 | -0.943 (inactive) and -0.7 (inactive) | -2.12 (inactive) and -1.62 (inactive) | -1.2 (inactive) and -0.708 (inactive) | 3.53 and 3.04 | 2.3 (inactive) and 1.01 (inactive) | 0.259 and 0.337 | -2.89 and -3.12 | -0.602 and -1.35 | -0.267 and -0.241 | 1.04 and -1.32 | 0.0787 and 0.332 | 1.27 and 1.18 | -1.67 (inactive) and -0.118 (inactive) | -0.791 and -1.26 | -0.329 and -0.852 | -2.79 and -2.32 | -2.58 and -1.84 | -2.84 and -2.35 | -1.71 and -1.78
3 | COC(=O)C1=C(C)N(Cc2ccccc2)[C@]23O[C@](C(=O)OC)(C(=O)N2[C@@H]1c1ccccc1)[C@H]1C(=O)N(C)C(=O)[C@H]13 | 1.42 and 0.289 | -0.458 (inactive) and -0.907 (inactive) | -0.0692 (inactive) and -1.06 (inactive) | 0.609 (inactive) and -0.776 (inactive) | 1.9 and 0.741 | 1.12 (inactive) and 0.684 (inactive) | -0.0831 and -0.125 | 1.35 and 0.752 | 0.877 and 0.903 | -0.0967 and 0.128 | 0.626 and 0.336 | 0.0479 and 0.177 | -0.284 and -0.474 | -1.03 (inactive) and -1.27 (inactive) | 0.408 and 0.827 | 0.933 and 0.452 | 0.473 and 0.427 | 0.645 and 0.82 | 0.415 and 0.942 | -0.338 and 0.137
4 | CC(C)CON=C1C[C@@H](O)[C@@H](O)[C@@H]2[C@@H]3C(=O)N(c4cccc(Oc5ccccc5)c4)C(=O)[C@@H]3CC[C@H]12 | 0.973 | 0.097 (inactive) | 0.561 (inactive) | -0.54 (inactive) | 0.897 | 1.04 (inactive) | -0.136 | 0.318 | 0.951 | -0.0549 | 0.0512 | -0.354 | -0.712 | -0.00485 (inactive) | 0.357 | 0.278 | 0.338 | 0.571 | 0.661 | -0.15
